# CIT2-GFP yeast = alters CIT2-GFP fluorescence in TOR pathway yeast screen; S. cerevisiae CIT2-GFP strain, flow cytometry, 3 h; 100 means same as DMSO wells; GFP response vs DMSO, % at 10 µM; actives 0.065% (n = 320,000); AID 2029;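 active = GFP response relative to DMSO above a set limit, near the screen mean plus 3 SD, cut at about 150% in these data; inconclusive = Fewer than 70 cells measured for a yeast strain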;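 note: ratio of well median GFP fluorescence to mean of DMSO wells on the plate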
# RPL19A-GFP yeast = alters RPL19A-GFP fluorescence in TOR pathway yeast screen. S. cerevisiae RPL19A-GFP strain, flow cytometry, 3 h; stronger effect = lower value. actives 0.3% (n = 330,000). percent response vs DMSO, % at 10 µM. AID 2025;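 active = percent response vs DMSO below 50%; inconclusive = fewer than 70 events counted for the yeast strain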;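 note: median channel GFP fluorescence of the barcoded RPL19A-GFP strain; ratio of sample median GFP to plate DMSO average so 100% = DMSO; lower means less RPL19A-GFP as with rapamycin TOR inhibition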
# AGP1-GFP MLPCN = modulators of TOR pathway AGP1-GFP in S. cerevisiae; actives 0.02% (n = 320,000); GFP response vs DMSO, % at 10 µM; S. cerevisiae AGP1-GFP multiplex flow cytometry, 3 h; GFP as percent of DMSO wells;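 active = GFP response relative to DMSO above a set limit, near screen average plus 3 SD, cut at about 150% in these data; inconclusive = fewer than 70 cells counted for the yeast strain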;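 note: median GFP channel fluorescence of the gated AGP1 strain per well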
# DSG3 Ab inh = blocks pemphigus antibody binding to human desmoglein-3; P32926; DSG3-coupled beads, scFv-anti-DSG3-GFP binding, flow cytometry; stronger effect = lower value; binding (percent of control), % at 10 µM; actives 0.48% (n = 310,000);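 active = binding more than 3 SD below its plate's average and above zero; inconclusive = below that plate limit but binding exactly zero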;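 note: hits lower antibody fragment binding to DSG3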
# Target sequence (P32926 whole entry, looked up, the tested form may be a part): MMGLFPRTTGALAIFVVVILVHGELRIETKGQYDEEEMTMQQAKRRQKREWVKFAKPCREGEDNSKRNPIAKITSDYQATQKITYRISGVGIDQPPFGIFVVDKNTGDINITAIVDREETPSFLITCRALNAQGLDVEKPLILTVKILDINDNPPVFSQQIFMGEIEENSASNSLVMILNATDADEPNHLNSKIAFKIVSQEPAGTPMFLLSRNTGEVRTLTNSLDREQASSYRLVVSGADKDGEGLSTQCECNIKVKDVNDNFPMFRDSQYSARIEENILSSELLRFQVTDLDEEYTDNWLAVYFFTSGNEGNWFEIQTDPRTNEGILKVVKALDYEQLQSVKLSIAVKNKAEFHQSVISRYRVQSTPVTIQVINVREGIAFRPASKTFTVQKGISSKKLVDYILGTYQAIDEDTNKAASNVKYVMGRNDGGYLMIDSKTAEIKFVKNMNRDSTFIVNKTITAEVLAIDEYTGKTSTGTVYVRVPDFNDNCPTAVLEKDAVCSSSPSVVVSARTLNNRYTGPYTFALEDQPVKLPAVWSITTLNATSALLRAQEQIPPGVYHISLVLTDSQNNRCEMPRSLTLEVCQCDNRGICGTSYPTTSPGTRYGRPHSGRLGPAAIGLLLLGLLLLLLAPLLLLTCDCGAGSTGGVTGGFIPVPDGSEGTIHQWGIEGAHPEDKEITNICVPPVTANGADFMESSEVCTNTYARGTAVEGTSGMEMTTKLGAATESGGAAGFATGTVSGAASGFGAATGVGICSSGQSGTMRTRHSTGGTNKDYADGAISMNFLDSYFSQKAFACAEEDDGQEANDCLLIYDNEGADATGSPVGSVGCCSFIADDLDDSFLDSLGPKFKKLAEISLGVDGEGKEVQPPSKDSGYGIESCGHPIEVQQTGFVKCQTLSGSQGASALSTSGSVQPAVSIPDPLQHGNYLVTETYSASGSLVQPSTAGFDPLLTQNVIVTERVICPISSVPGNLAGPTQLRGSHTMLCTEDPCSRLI
# MEP2 TOR yeast = modulators of TOR pathway MEP2-GFP in S. cerevisiae; actives 0.51% (n = 330,000); AID 2016; GFP response vs DMSO, % at 10 µM; S. cerevisiae MEP2-GFP strain, flow cytometry GFP, 3 h; 100% = DMSO control level;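 active = GFP response versus DMSO above a set limit, roughly screen mean plus 3 SD, cut at about 180% in these data; inconclusive = fewer than 70 cells counted for a yeast strain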;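 note: median GFP fluorescence of the barcode-gated MEP2-GFP cells per well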
# LAP4-GFP MLPCN = alters LAP4-GFP fluorescence in TOR pathway yeast screen; actives 0.34% (n = 320,000); S. cerevisiae LAP4-GFP multiplex, flow cytometry GFP, 3 h; median GFP as percent of DMSO wells; GFP response vs DMSO, % at 10 µM;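 active = GFP response vs DMSO above a set limit, about the screen mean plus 3 SD, cut at about 150% in these data; inconclusive = under 70 cell events counted for the yeast strain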
# * marks the source's active call; other numbers are inactive results; i = inactive; ? = inconclusive; . = no result given; + = active, no number; ! = a repeat was not active; [ ] = remark or other dose. The list is not random: actives were taken first. Their share in the collection is about 1.2%.
SMILES,CIT2-GFP yeast,RPL19A-GFP yeast,AGP1-GFP MLPCN,DSG3 Ab inh,MEP2 TOR yeast,LAP4-GFP MLPCN
CC(=O)N[C@@H](CC(=O)N[C@H](CCC(=O)O)C(=O)O)C(=O)O,?,47*[may fluoresce violet],16,91,528*[may fluoresce violet],100
Cc1nn(C)cc1C(C(=O)NC1CCCCC1)N(C(=O)Cc1cccs1)c1ccc(C(C)C)cc1 (configuration not stated),102,106,107,96,111,108
O=[N+]([O-])c1ccc(Sc2cccc[n+]2[O-])c2nonc12,.,.,.,109,.,.
O=C(c1ccccc1)N(c1ccccc1)c1ccccc1O,.,.,.,107,.,.
O=c1c(C=NCC2CCCO2)c(-c2ccccc2)[nH]n1-c1ccc([N+](=O)[O-])cc1 (configuration not stated),?,35*[may fluoresce violet],?,91,?,?
Cc1ccccc1C(=O)Nc1cccc(NC(=S)NC(=O)c2cccs2)c1,98,97,92,109,108,99
O=C(O)c1cccc(N2C(=O)C=CC2=O)c1,.,.,.,101,.,.
CC(=O)Nc1ccc(S(=O)(=O)Nc2ccc3[nH]c(=O)[nH]c3c2)cc1,?,44*[may fluoresce violet],22,94,653*[may fluoresce violet],107
Nc1ccc(C(=O)O)c(O)c1,79,?,84,119,94,384*![may fluoresce red]
O=C(O)CN1C(=O)C2C3C=CC(C3)C2C1=O (configuration not stated),101,101,95,101,100,101
CC1CCc2c(sc(NC(=O)/C=C/c3cccs3)c2C(=O)O)C1 (configuration not stated),99,98,96,59*,93,92
COc1ccc(NC(=O)c2cn(-c3ccccc3)nc2-c2ccncc2)cc1,97,98,101,98,97,103
Cc1sc2ncn(CC(=O)NCCCN3CCC(C)CC3)c(=O)c2c1S(=O)(=O)N1CCC(C)CC1,99,103,103,.,103,98
Cc1cccc(NC(=O)COC(=O)C2C3CC4OC(=O)C2C4C3)c1C (configuration not stated),103,99,100,57*,93,100
CCCCN(CC)CCCNC(=O)c1cc2cc3ccc(C)cc3nc2o1,98,100,93,69*,100,91
COc1ccc(NC(=O)CSc2nc(N3CCCCC3)nc(N3CCCCC3)n2)cc1,98,.,97,88*,100,95
Cn1ccnc1SCC(=O)Nc1ccc2nc(SCC(=O)NC3CC3)sc2c1,?,.,?,.,280*[may fluoresce violet],90
COc1ccc(-c2nn(-c3ccccc3)cc2/C=N/NC(=O)c2cccc(S(=O)(=O)Nc3ccccc3OC)c2)cc1,94,102,93,83*,111,95
COc1cc(CN(C)c2ncnc3sccc23)ccc1OC(F)F,108,101,93,35*,104,99
CCOC(=O)c1c(C)nc2sc(C(=O)Nc3ccccc3)c(N)c2c1-c1ccc(OC)cc1,104,103,100,88*,106,107
CCc1ccc(CNC(=O)CCC(=O)n2ncc3cc(C)ccc32)cc1,83,93,90,77*,96,100
CN(C)S(=O)(=O)c1ccc(Nc2ccc(-c3ccc4c(c3)OCCO4)nn2)cc1,104,101,99,69*,105,98
CN1CCc2nc3sc(C(=O)C45CC6CC(CC(C6)C4)C5)c(N)c3cc2C1,?,73,25,111,257*[may fluoresce violet],120
O=C(NCc1ccc(Cl)cc1)c1ccncc1,98,89,87,83*,89,75
COc1cc([N+](=O)[O-])cc(/C=N/NC(=O)Cn2nc(C)cc2C)c1O,101,105,104,98,103,102
SMILES,CIT2-GFP yeast,RPL19A-GFP yeast,AGP1-GFP MLPCN,DSG3 Ab inh,MEP2 TOR yeast,LAP4-GFP MLPCN
O=C(CSc1ccc(Cl)cc1)Nc1cccc(-c2nc3ccccc3[nH]2)c1,104,101,98,66*,188*,113
Nc1ccc(CSc2ccccc2)cc1,.,.,.,89,.,.
CC(=O)c1ccc(CCCCCCCCCC(=O)O)s1,92,96,100,111,99,153*
Cc1cccc(C(CC(=O)O)n2cccc2)c1 (configuration not stated),?,55,?,.,401*[may fluoresce violet],121
CC(=O)Oc1ccccc1/C=C/c1nc2ccccc2c(=O)o1,94,99,88,119,104,101
CC1(C)CC(=O)C=C(c2cc3ccccc3s2)C1,102,104,103,85*,99,100
CCOC(=O)N1CCc2cc(OC)c(OC)c3c2c1cc1cc(OC)c(OC)cc13,.,.,.,85,.,.
O=C(CC1S/C(=N/N=C2CCCCCC2)NC1=O)Nc1ccccc1C(F)(F)F (configuration not stated),?,46*[may fluoresce violet],?,109,182*[may fluoresce violet],71
CC1(C)CC(Cc2ccc(C(=O)c3ccccc3)cc2)N(C(=O)OC(C)(C)C)N1 (configuration not stated),.,.,.,97,.,.
CCn1nc(C)c(/C=N/NC(=O)c2ccc3c(c2)c(C)c(C)n3Cc2ccccc2)c1C,?,22*[may fluoresce violet],?,96,279*[may fluoresce violet],98
COc1ccc(C(=O)c2ccccc2)cc1,106,108,101,106,109,110
Cc1ccc(NC2=Nc3ccccc3N3C2=Nc2c(c(C)nn2-c2ccccc2)C3c2ccc(O)c(O)c2)cc1 (configuration not stated),.,.,.,91*,.,.
O=C1Nc2ccccc2C1(O)c1ccccc1O (configuration not stated),?,31*[may fluoresce violet],?,107,?,?
N#C/C(C(N)=O)=c1/ccc2c(c1)N1C3=C(CCCC3)CC3CCCCC31N=2 (configuration not stated),81,93,90,.,104,160*
COCC(=O)N(C)C[C@H]1Oc2ncc(Br)cc2C(=O)N([C@@H](C)CO)C[C@H]1C,.,.,.,97,.,.
Cc1cc(O)c(C(=O)/C=C/c2cccc([N+](=O)[O-])c2)c(=O)o1,103,92,111,101,89,128
Cc1sc2ncn(CC(=O)Nc3c(F)cccc3F)c(=O)c2c1S(=O)(=O)N1CCC(C)CC1,115,109,113,55*,124,114
COc1ccc(C(=O)NC2CCN(CC(=O)NCc3ccccc3)CC2)cc1,?,60,63,133,506*[may fluoresce violet],94
COc1cc(OC)cc(C(=O)NC(=S)NNC(=O)c2cnccn2)c1,101,106,101,93,101,94
CCOc1cc(Br)c(CN2C(=O)NC3(CCCCCC3)C2=O)cc1OCC,77,88,85,.,71,86
CNC(=S)N(Cc1ccc2c(c1)OCO2)C1CC(=O)N(c2ccc(F)cc2)C1=O (configuration not stated),107,98,109,.,103,102
CN1/C(=C/C=C/c2n(C)c3cc([N+](=O)[O-])c([N+](=O)[O-])cc3[n+]2C)C(C)(C)c2ccccc21,.,.,.,97,.,.

# From PubChem BioAssay
